Pf growth 48h: inhibits P. falciparum growth in the first generation, 48 h; P. falciparum luciferase growth in erythrocytes, 48 h; 5.9% of 310,000 active; Potency, µM (doses to about 28.7 µM), hits mostly inhibitors
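First compound was added to culture medium, then infected red cells at 0.1% parasitemia and 2% hematocrit (final). After incubation at 37 C under 5% CO2, luciferase detection reagent was dispensed and light output recorded.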
HCV inh: blocks hepatitis C virus; Huh7.5.1 HCVcc-Cre infection, luciferase reporter, 44 h; Potency, µM (top dose mostly 41.8 µM), usual class: inhibitors; 3.4% of 340,000 active
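1,000 cells/well; 4 h culture; + compound; + HCVcc-Cre (~0.5 moi); 44 h; luciferase substrate, RT 15 min; read 15 sec.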
SARS PLpro yeast: blocks SARS-CoV papain-like protease in a yeast assay | S. cerevisiae expressing SARS-CoV PLpro, growth rescue | 0.19% of 330,000 active | Potency, µM (series often up to 32.9 µM), actives largely listed as activators; calls by dose curve; further: nearly all actives have a fitted effect of over 55% in size
NS1 function inh: inhibitors of influenza NS1 protein function. Potency, µM (series often up to 46.1 µM). 0.4% of 270,000 active; calls by dose curve; further: actives are rising curves; nearly all actives have a fitted effect of over 50% in size
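OD600 was taken as the measure of yeast growth restored by compound in an NS1-expressing S. cerevisiae strain. Cells had been washed out of glucose medium and diluted 1:100 into galactose -URA medium, pH 6.0.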
AMA1 RON2 block: inhibitors of Plasmodium falciparum AMA1-RON2 interaction. AlphaScreen AMA1-biotinylated RON2 peptide binding. Potency, µM (series often up to 58.2 µM), most hits filed as inhibitors. 0.2% of 360,000 active; further: nearly all actives have a fitted effect of over 45% in size
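AMA1 (3D7) with his tag at 25 nM final met compounds first, then biotinylated RON2 peptide at 25 nM; detection used donor plus acceptor beads, 10 µg/mL apiece, read by AlphaScreen after 30 min at room temperature.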
Pf growth 96h: P. falciparum growth inhibition at 96 hours; P. falciparum luciferase reporter growth, 96 h; Potency, µM (series often up to 28.7 µM), hits mostly inhibitors; 6.9% of 320,000 active; AID 504834
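Two parasite generations (96 h, 37 C, 5% CO2) of compound exposure in infected erythrocytes (0.05% parasitemia, 2% hematocrit). Luciferase-reporter P. falciparum; decreased luminescence indicates inhibited growth, aimed at apicoplast-acting delayed death.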
Of the large screens only hits and unclear results are named; the others gave an inactive call; ! = a repeat was not active. This is a sample that favours compounds with a hit; in the whole collection about 12% have one here. Unless noted, the call rests on the fitted dose curve; in most records, active means well fitted curve in the direction sought with a large enough effect; inconclusive means small, poorly fitted or top-dose-only effect, or another doubt; inactive means no such curve, though single readings can be large; an effect the other way counts as inactive or inconclusive.

CCN1C[C@@H]2[C@@H]3C(=O)N(C)C(=O)[C@@H]3[C@](C)(C1=O)N2C(=O)c1ccc(C(F)(F)F)cc1	none (no result: Pf growth 48h, SARS PLpro yeast, NS1 function inh, Pf growth 96h)
O=C(NCC(=O)N(c1ccc2c(c1)OCCO2)C(C(=O)NC1CCCC1)c1ccco1)c1ccco1 (stereo not given)	Pf growth 48h inconclusive, Pf growth 96h 0.828µM
C=C(C)COc1ccc(-c2n[nH]c(C)c2Oc2ccccc2OC)c(O)c1	Pf growth 48h 5.2µM, HCV inh 32µM, Pf growth 96h 4.7µM
Cc1cccc(CN2CCN(C(C)C(=O)NC(C)c3ccccc3)CC2)c1 (stereo not given)	none
O=C1CC[C@@H](C(=O)O)N1	Pf growth 48h inconclusive, Pf growth 96h 13.5µM! (no result: SARS PLpro yeast, NS1 function inh)
CC(C)NC(=O)CC(c1ccccc1)c1cc(Br)ccc1O (stereo not given)	HCV inh inconclusive, Pf growth 96h inconclusive (no result: Pf growth 48h)
COC(=O)C1=C(c2ccc3ccccc3c2)C[C@@H]2CC[C@H]1N2C(=O)NCC1CC1	Pf growth 48h 3.29µM, HCV inh inconclusive, Pf growth 96h inconclusive (no result: NS1 function inh)
Nc1cc(-c2cccc(F)c2)nn1S(=O)(=O)c1cccc2nsnc12	Pf growth 96h 1.7µM
COc1ccc(-n2c(C)cc(-c3csc(N)n3)c2C)cc1	Pf growth 48h 13.1µM, HCV inh inconclusive, Pf growth 96h inconclusive
CC(Sc1nnc(-c2ccncc2)n1C)C(=O)Nc1nccs1 (stereo not given)	Pf growth 96h inconclusive
CCOc1ccc(-c2n[nH]c(C)c2Oc2ccccc2OC)c(O)c1	Pf growth 48h 4.1µM, HCV inh inconclusive (no result: Pf growth 96h)
COc1cccc(C(=O)COc2ccc(NC(=O)c3cccs3)cc2)c1	Pf growth 48h 12µM, Pf growth 96h inconclusive
CC(=O)Nc1ccc(NC(=O)c2ccc(-c3ccnn3C)c3ccoc23)cc1	none (no result: Pf growth 48h, HCV inh, SARS PLpro yeast, NS1 function inh, Pf growth 96h)
C/C(CCC(=O)OC[C@H]1O[C@H](C#Cc2ccccc2)C=C[C@@H]1Oc1ccc(C)cc1)=N\O[C@@H](C)CN1CCCCc2nc(C)c(C)cc21	Pf growth 48h 14.7µM, Pf growth 96h 4.15µM (no result: AMA1 RON2 block)
O=C1c2ccccc2-c2ccc(N=[N+]([O-])c3ccc4c(c3)C(=O)c3ccccc3-4)cc21	none (no result: Pf growth 48h, HCV inh, SARS PLpro yeast, AMA1 RON2 block, Pf growth 96h)
Oc1cccc2cccnc12	Pf growth 48h inconclusive, Pf growth 96h inconclusive (no result: HCV inh, AMA1 RON2 block)
Cc1cccc(-n2c(C)nc3cc(C(=O)N4CCOCC4)ccc32)c1	none
CCC1CCCCN1C(=O)c1cc(COc2ccc(-n3cncn3)cc2)on1 (stereo not given)	HCV inh 31.6µM
COC(=O)C[C@H]1c2cc(C(F)(F)F)ccc2S(=O)(=O)N1Cc1ccccc1OC	none (no result: Pf growth 48h, SARS PLpro yeast, NS1 function inh, Pf growth 96h)
COCCNC(=O)N1[C@H]2CC[C@@H]1C(C(=O)OC)=C(c1ccc(-c3ccccc3)c(F)c1)C2	Pf growth 48h inconclusive, HCV inh 3.16µM, Pf growth 96h inconclusive (no result: NS1 function inh)
CCN(CC)S(=O)(=O)c1ccc(Cl)c(NC(=O)COC(=O)c2cccn2C)c1	HCV inh 5.6µM, Pf growth 96h inconclusive (no result: NS1 function inh)
O=C(NC1CCCCC1)C(c1ccccc1)N(C(=O)c1csnn1)C1CC1 (stereo not given)	Pf growth 96h inconclusive
O=C(COC(=O)c1ccc(OC(F)F)cc1)NCCC1=CCCCC1	none (no result: NS1 function inh)
Cc1nc2cc(C(F)(F)F)ccc2n1C1CCN(Cc2nnnn2Cc2ccc3c(c2)OCO3)CC1	Pf growth 48h 4.65µM, HCV inh inconclusive
C=CCn1c(O)c(/C=C2\C=NN=C2c2ccccc2)sc1=S	HCV inh inconclusive
Cc1cc(C(F)F)n2nc(C(=O)Nc3sc4c(c3C(N)=O)CCC4)nc2n1	Pf growth 48h inconclusive, HCV inh inconclusive, SARS PLpro yeast inconclusive, Pf growth 96h 4.15µM
c1ccc(C2Nc3ccccc3Oc3ccccc32)cc1 (stereo not given)	Pf growth 48h 10.4µM, HCV inh inconclusive, Pf growth 96h 5.22µM
CCOC(=O)c1c(NC(=O)COC(=O)Cc2ccccc2[N+](=O)[O-])sc(C(=O)N(C)C)c1C	Pf growth 48h inconclusive, HCV inh 10µM (no result: NS1 function inh)
O=C(CN(C(=O)CNC(=O)c1ccco1)c1ccc2c(c1)OCO2)NC1CCCCC1	none
c1ccc(Cn2nnnc2CN2CCN(Cc3ccc4c(c3)OCO4)CC2)cc1	none
N/C(=N\c1nc2c(c(=O)[nH]1)CCCC2)Nc1ccc(Oc2ccccc2)cc1	Pf growth 48h inconclusive, NS1 function inh inconclusive, Pf growth 96h 8.3µM
COC(=O)C1=C(c2ccc(-c3ccccc3)c(F)c2)C[C@@H]2CC[C@H]1N2C(=O)NCCOc1ccccc1	Pf growth 48h 3.29µM, HCV inh 12.6µM, Pf growth 96h inconclusive (no result: NS1 function inh)
COc1ccc(CNC(=O)COC(=O)[C@H](Cc2c[nH]c3ccccc23)NC(=O)c2cccs2)cc1	none
O=C(Nc1ccccc1N1CCN(C(=O)c2ccc(Cl)cc2)CC1)c1ccc2c(c1)OCO2	Pf growth 48h 3.7µM, HCV inh inconclusive (no result: Pf growth 96h)
O=C(O)/C=C/c1ccc(S(=O)(=O)N2CCN(CCN3C(=O)C4C5C=CC(C5)C4C3=O)CC2)cc1 (stereo not given)	Pf growth 48h inconclusive, Pf growth 96h 1.9µM

Compound activity as filed in PubChem BioAssay.
